PKM2 inhibitor = qHTS Assay for Inhibitors of Human Muscle isoform 2 Pyruvate Kinase; Potency, µM (series often up to 57.5 µM), without a hit: top-dose activity change, negative = inhibition, usual class: inhibitors; 0.058% of 260,000 active; Pyruvate kinase PKM (Homo sapiens), P14618; AID 1634, 2009; purified PKM2, ATP generation, Kinase-Glo luminescence; active = well fitted inhibition curve with a large enough effect; also: nearly all actives have a fitted effect of over 60% in size
Target sequence (P14618 whole entry, looked up, canonical isoform): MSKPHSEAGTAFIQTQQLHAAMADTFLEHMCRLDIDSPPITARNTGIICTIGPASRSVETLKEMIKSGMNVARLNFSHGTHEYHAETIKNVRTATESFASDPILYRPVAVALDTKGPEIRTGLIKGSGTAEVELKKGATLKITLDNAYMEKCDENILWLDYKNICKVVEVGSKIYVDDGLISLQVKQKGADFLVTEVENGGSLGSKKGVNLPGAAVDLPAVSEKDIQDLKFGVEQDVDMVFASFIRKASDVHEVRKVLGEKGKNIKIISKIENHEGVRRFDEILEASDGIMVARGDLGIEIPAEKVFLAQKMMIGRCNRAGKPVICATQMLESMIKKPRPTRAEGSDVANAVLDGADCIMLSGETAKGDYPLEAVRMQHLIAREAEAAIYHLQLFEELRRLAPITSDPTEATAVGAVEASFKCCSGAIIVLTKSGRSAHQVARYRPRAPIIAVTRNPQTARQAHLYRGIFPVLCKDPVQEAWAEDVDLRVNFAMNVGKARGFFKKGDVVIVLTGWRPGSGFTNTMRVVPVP
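Coupled luciferase luminescence (Kinase-Glo) detects ATP generated from 0.1 mM ADP and 0.5 mM PEP in imidazole buffer pH 7.2 with KCl, MgCl2; 1 h at room temperature. Enzyme at intermediate activity; normalized to uninhibited and no-enzyme controls.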
The depositor's hits bear a star; [ ] = another dose, or the depositor's remark. Many of the other results were omitted from the sample, so hits are more common in it than they were. Potency is read from the fitted curve at half-maximal effect.

SMILES	PKM2 inhibitor
CC1CCN(CC(=O)Nc2ccc(S(=O)(=O)NC3CC3)cc2)CC1	36%
COc1ccc(S(=O)(=O)Nc2ccc(F)c(Cl)c2)cc1OC	109%
COc1cc2c(cc1OC)N1C(=O)CC(OCC(=O)O)C3C4CC5(CCN5C(=O)C4=O)C2C31 (configuration not stated)	52%
CCCCNS(=O)(=O)c1ccc2nc(SCC(=O)c3ccccc3OC)[nH]c2c1	32%
COc1ccccc1CNC(=O)C1=CCN(S(=O)(=O)c2ccc(C)cc2)CC1	51%
Cc1c(F)cccc1NS(=O)(=O)c1ccc2c(c1)c(=O)n(C)c(=O)n2C	88%
O=C(O)COc1ccccc1/C=N/NC(=O)CN1CCN(S(=O)(=O)c2ccc(Br)cc2)CC1	-11%
Cc1ccc(N=Cc2c(C)[nH]n(-c3nc4ccccc4[nH]3)c2=O)cc1	10µM*
COc1cccc(C(=O)C(C#N)=C(SC)SC)c1	39%
N/C(=N\OC(=O)c1ccc(Cl)cc1)c1ccccn1	7.1µM*
Cc1ccc(CNC(=O)CCc2nnc(Cc3ccc(-c4ccccc4)cc3)o2)o1	49%
CCc1cccc(C)c1N=Cc1c(O)c2ccccc2oc1=O	58%
Cc1ccsc1/C=C1\CCc2ccccc2C1=O	25µM*
O=C(O)/C=C/C(=O)c1ccc2c(c1)NC(=O)CO2	40%
N#Cc1ccc(NC(=S)NCCN2CCOCC2)cc1	129%
COc1ccccc1CNC(=O)COC(=O)[C@H](Cc1c[nH]c2ccccc12)NC(=O)c1cccs1	27%
CCS(=O)(=O)N1Cc2ccccc2CC1C(=O)Nc1nc2ccccc2[nH]1 (configuration not stated)	36%
Cc1cc(C)cc(C(=O)NCC(=O)OCC(=O)N2CCN(S(=O)(=O)c3ccc4ccccc4c3)CC2)c1	62%
COc1ccc(CNC(=O)C(c2ccc(C)o2)N(Cc2cccs2)C(=O)Cc2cccs2)cc1 (configuration not stated)	62%
Cc1ccc(-n2nnc(-c3nccn3C)n2)cc1	16µM*
COc1ccc([C@]23Cc4ccccc4C(O2)C2=C(CC(C)(C)CC2=O)O3)cc1	56%[11.5 µM]
CCOc1ccc(CNc2cccc(SC)c2)cc1	77%
COc1ccccc1C(=O)Nc1ncc2c(n1)CC(c1ccco1)CC2=O (configuration not stated)	46%
CCOc1ccc(-c2nnc(SCC(=O)Nc3cc(C)on3)o2)cc1	28%
CS(=O)(=O)Nc1ccc(C(=O)NCc2ccc3c(c2)OCO3)cc1	51%
SMILES	PKM2 inhibitor
O=CN/C=C/c1cc(O)ccc1O	10µM*
Cc1cc(C)c(S(=O)(=O)N2CCN(C(=O)CCn3nc(C)c(C)c3C)CC2)c(C)c1	80%
Cn1c(=O)oc2cc(S(=O)(=O)Nc3cccc4c3CCCC4)ccc21	34%
Cc1c(C(=O)Nc2cccc(N(C)S(C)(=O)=O)c2)cccc1[N+](=O)[O-]	53%
CC(=O)c1ccc(S(=O)(=O)N2CCN(C(=O)CSc3ccc(F)cc3)CC2)cc1	59%
O=[N+]([O-])c1ccc(Sc2nnnn2-c2ccccc2)nc1	64%
c1ccc2c(c1)Cc1cc3cc4c(cc3nc1-2)OCO4	8.9µM*
COc1cccc2nc3cc(C)c(C)cc3nc12	14µM*
Cn1c(CSc2nnc(SCc3ccccc3)s2)nc2ccccc21	100%
O=C1CCN(Cc2nc(-c3ccc(Cl)cc3)no2)CCN1	32%
COc1ccc2c(c1)NC(c1ccc(N(C)C)cc1)c1cccn1-2 (configuration not stated)	35%
CC1(C)NC(=O)N(CC(=O)Nc2cc(S(=O)(=O)N3CCOCC3)ccc2N2CCOCC2)C1=O	37%
CCN(CC)S(=O)(=O)c1cccc(C(=O)N/N=C/c2ccccn2)c1	2%
O=C(Nc1nnc(SCc2ccc(Cl)cc2)s1)C1CC(=O)N(Cc2ccccc2)C1 (configuration not stated)	40%
COC(=O)[C@@]1(Cc2ccc(F)cc2)[C@H]2c3cc(C(=O)N4CCCC4)n(Cc4ccc(C)o4)c3C[C@H]2CN1C(=O)c1ccccc1	62%
O=C(CN1CCN(c2ccc(O)cc2)CC1)Nc1ccc2c(c1)OCCO2	35%
CC(C)CC(=O)Nc1nnc(S(=O)(=O)N2c3ccccc3CC2C)s1 (configuration not stated)	4%
O=C(Nc1ccc(N2CCCCC2)cc1)c1ccccn1	16µM*
Cc1nc2sccn2c(=O)c1S(=O)(=O)Nc1cccc(Cl)c1C	77%
Cc1ccc(C(=O)OCn2ncc(Cl)c(Cl)c2=O)cc1	31%
COc1ccc(S(=O)(=O)Nc2ccc(S(=O)(=O)Nc3nccs3)cc2)cc1	96%
COc1ccc(C2=CC(=O)C=CC2=O)cc1	18µM*
COc1cc(N2C(=O)C=CC2=O)c(OC)cc1Cl	121%
Cc1ccc(C(=O)O/N=C(\N)c2ccccn2)c(C)c1	7.9µM*
COc1ccc(-c2nc3oc4cc(OC)ccc4c(=O)c3c(=O)n2Cc2ccco2)cc1	33%
SMILES	PKM2 inhibitor
C#CC(C)(C)NC(=O)c1ccc(-c2ccccc2F)cc1	1%
Cc1ccc(CNC(=O)CCC2CCCN(C(=O)c3ccc4c(c3)OCO4)C2)o1 (configuration not stated)	55%
c1ccc2[nH]c(CSc3nnc(-c4ccncc4)o3)nc2c1	134%
COc1cc(/C=C(\C#N)C(=O)Nc2ccc3c(c2)OCCO3)ccc1O	16%
COc1ccc(-c2cc3nc(C)n(N)c(=O)c3s2)cc1	4µM*
Cc1nonc1CC(=O)N1CCCC(C(=O)c2ccc(Cl)cc2)C1 (configuration not stated)	131%
COc1cc(C(=O)Nc2ccc(C)cc2)c(-n2cnnn2)cc1OC	86%
CCNC(=S)SCCOc1ccccc1C	16%
Cc1cccc(C)c1NC(=O)C1CCCN1S(=O)(=O)c1ccc2c(c1)n(C)c(=O)c(=O)n2C (configuration not stated)	6%
O=[N+]([O-])c1cccnc1NCc1cccs1	37%
CCCS(=O)(=O)N1CCN(S(=O)(=O)c2ccccc2)CC1	36%
COc1c(O)c(O)cc2c1oc1c3cc(C)ccc3oc(=O)c21	46%
CCCCN=C1NN=C(c2ccc(C)c(C)c2)CS1	72%
COc1cc(/C=N\Nc2nc(-c3ccc(C)cc3)c(NC(C)=O)s2)ccc1O	72%
COc1ccc(CNC(=O)c2ccc(NS(=O)(=O)c3c(C)noc3C)cc2)cc1	44%
CC(=O)C1=C(S(=O)(=O)c2ccc(C)cc2)CS(=O)(=O)C1	30%
COc1cccc(-c2nc(-c3ccccn3)no2)c1	14µM*
CC(Sc1ccc([N+](=O)[O-])cn1)C(=O)Nc1nccs1 (configuration not stated)	102%
O=c1c2ccccc2nc(-c2ccco2)n1/N=C/c1ccccc1O	47%
CC1(C)CC(=O)C2=C(C1)O[C@@]1(c3ccsc3)Cc3cc(C#N)ccc3C2O1	40%[11.5 µM]
Fc1ccccc1-c1nc2ccccc2[nH]1	32µM*
O=C(/C=C\c1ccc(-c2ccccc2)o1)c1ccccc1	35%
O=C(CSc1n[nH]c(=O)n1C1CC1)NCc1ccccc1Cl	69%
O=C(CN1CCSC1=NCc1ccccc1)c1ccc(Cl)cc1	36%
O=S(=O)(Nc1ccc(Cl)cc1)c1ccc2c(c1)CCO2	81%
COC(=O)[C@@]1(Cc2ccc(F)cc2)[C@H]2c3cc(C(=O)N(C)C)n(CCc4ccc(O)c(O)c4)c3C[C@H]2CN1C(=O)c1ccccc1	42%
Cn1c(=O)c2c(SCC(=O)Nc3nccs3)nc(C3CC3)nc2n(C)c1=O	37%
Cc1ccc(CNC(=O)CC2(CC3=NS(=O)(=O)c4ccccc4N3)CCCC2)cc1	50%
C/C=C/C=C\C(=O)Nc1cccc(C2=NOC3(C2)C[C@@H](C(N)=O)N(C(=O)c2cc([N+](=O)[O-])cc([N+](=O)[O-])c2C)C3)c1 (some centres not stated)	37%
O=C(NCc1cccs1)c1cc2ccccc2o1	0%

Bioassay records as filed in PubChem BioAssay.
